Records with an inconclusive call do not appear. A number with no mark means an inactive call. Activity calls are given as the source filed them. Calls follow the shape of the dose curve; as a rule, active = well fitted cell-killing curve with a large enough effect; inconclusive = small, poorly fitted or top-dose-only effect; inactive = flat fitted curve, though single readings scatter.
Potency is read from the fitted curve at half-maximal effect.

The nature of this assay: Quantitative highthroughput screen to assess conditional lethalithy of P12 Ichikawa cells grown in Human Plasma-Like Medium with dialyzed fetal bovine serum (HPLM+ds) (AID 1963879). Also: nearly all actives have a fitted effect of over 35% in size. The following applies: ATP luminescence, 48 h; Potency: viability; series mostly up to 45.8 µM; viability: at the top concentration. The gist of the method:
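Each medium arm—HPLM with 10% dialyzed FBS, or RPMI1640 with 5 mM glucose and 10% untreated or dialyzed FBS—was screened against an 11-point, 3-fold compound titration for 48 h at 37 °C, with CellTiter-Glo luminescence as endpoint.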
In the case of `CC(=O)OCC(CCn1cnc2cnc(N)nc21)COC(C)=O`, the viability (in general, a read-out of living cells in per cent, often relative to untreated cells) was 104%.

As to `CNC(=O)c1ccc2cc(C3(O)CCn4cncc43)ccc2c1` (centres undefined), the “viability” value was 107%.

Turning to `COc1ncc(-c2ccc3c(Nc4cc(Oc5cc(F)cc(F)c5)cc(C(=O)O)c4)c(S(=O)(=O)NC4CC4)cnc3c2)c(OC)n1`, the “viability” value was 103%.

`Cc1cc(C(C)Nc2ccccc2)c2nc(N3CCOCC3)cc(=O)n2c1` (centres undefined): the “viability” value was 94.5%.

Regarding `O=C1CCC[C@@H]2[C@H]3CCC[N+]4([O-])CCC[C@@H](CN12)[C@@H]34` (some centres undefined), the “viability” value was 100%.

For the molecule `CN(CCOc1ccc(NS(C)(=O)=O)cc1)CCc1ccc(NS(C)(=O)=O)cc1`, the “viability” value is 102%.

With `CC[C@@H]([C@H](C)O)n1ncn(-c2ccc(N3CCN(c4ccc(OCC5CO[C@@](Cn6cncn6)(c6ccc(F)cc6F)C5)cc4)CC3)cc2)c1=O` (some centres undefined), the “viability” value is 101%.

With `O=C(c1ccc(F)cc1)C1CCN(CCn2c(=O)[nH]c3ccccc3c2=O)CC1`, the “viability” value is 101%.

Consider `CC(O)C1C(=O)N2C(C(=O)O)=C(SC3CNC(C(=O)N(C)C)C3)C(C)C12` (centres undefined), for which the “viability” value was 93.9%.

With `COc1ccc(F)c(F)c1C(=O)c1cnc(NC2CCN(S(C)(=O)=O)CC2)nc1N`, the Potency was 20.9 µM (active).

As to `COc1ccc2c(Oc3ccc(NC(=O)c4c(C)n(CC(C)(C)O)n(-c5ccccc5)c4=O)cc3F)ccnc2c1`, the “viability” value was 93.6%.

With `CC1CNc2c(cccc2S(=O)(=O)N[C@@H](CCCN=C(N)N)C(=O)N2CC[C@@H](C)C[C@@H]2C(=O)O)C1` (some centres undefined), the “viability” value is 92.1%.

Consider `Cc1cnc(Nc2ccc(OCCN3CCCC3)cc2)nc1Nc1cccc(S(=O)(=O)NC(C)(C)C)c1`, for which the “viability” value is 102%.

With `CCCCN(CCCC)CCC(O)c1cc2c(Cl)cc(Cl)cc2c2cc(C(F)(F)F)ccc12` (centres undefined), the “viability” value was 97.2%.

The values above are taken from PubChem BioAssay (NCATS).
